Mdm2-MdmX inh – disrupts the human Mdm2-MdmX interaction; O15151+Q00987; SaOS-2 split-luciferase Mdm2/MdmX complementation, luminescence; inhibition, % at 8 µM; 330,000 tested, 3% active; AID 485346;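 active = inhibition of at least 50% at 8 µM in the primary screen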
Target sequence (O15151 whole entry, looked up): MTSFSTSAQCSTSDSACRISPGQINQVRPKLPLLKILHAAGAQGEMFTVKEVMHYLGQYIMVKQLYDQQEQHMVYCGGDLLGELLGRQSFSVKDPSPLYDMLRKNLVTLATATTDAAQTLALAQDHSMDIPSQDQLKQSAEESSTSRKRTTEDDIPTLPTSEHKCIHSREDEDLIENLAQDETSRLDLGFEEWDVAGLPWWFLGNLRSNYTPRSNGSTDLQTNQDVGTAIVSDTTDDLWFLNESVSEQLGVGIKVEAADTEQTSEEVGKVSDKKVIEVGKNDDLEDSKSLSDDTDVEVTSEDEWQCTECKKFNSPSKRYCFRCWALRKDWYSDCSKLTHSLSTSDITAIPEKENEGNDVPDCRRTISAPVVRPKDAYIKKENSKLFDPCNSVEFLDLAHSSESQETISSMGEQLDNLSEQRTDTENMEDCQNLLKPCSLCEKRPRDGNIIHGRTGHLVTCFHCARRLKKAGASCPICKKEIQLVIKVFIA
Target sequence (Q00987 whole entry, looked up): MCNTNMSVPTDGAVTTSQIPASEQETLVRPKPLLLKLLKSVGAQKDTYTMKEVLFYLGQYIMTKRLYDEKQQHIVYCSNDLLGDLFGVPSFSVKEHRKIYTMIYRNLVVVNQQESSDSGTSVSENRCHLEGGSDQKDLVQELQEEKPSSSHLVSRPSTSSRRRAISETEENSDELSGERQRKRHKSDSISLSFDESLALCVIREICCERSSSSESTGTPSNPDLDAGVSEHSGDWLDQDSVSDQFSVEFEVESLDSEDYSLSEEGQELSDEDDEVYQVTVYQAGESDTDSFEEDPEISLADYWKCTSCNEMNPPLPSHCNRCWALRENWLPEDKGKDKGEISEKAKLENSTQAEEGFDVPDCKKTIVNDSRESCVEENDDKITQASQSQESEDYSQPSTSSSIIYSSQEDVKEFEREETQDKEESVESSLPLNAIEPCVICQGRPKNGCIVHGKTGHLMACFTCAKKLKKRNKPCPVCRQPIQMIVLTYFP
MPTP inh – blocks calcium-induced mitochondrial swelling | inhibition, % at 10 µM | isolated mouse mitochondria, Ca2+ swelling absorbance, 30 min | 360,000 tested, 1.4% active | AID 602449;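 active = inhibition of 50% or more, scaled per plate between neutral and stimulator controls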;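 also: 0% = DMSO wells given calcium and 100% = 1 mM EGTA wells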
CSC inhib – blocks cancer stem cells; cancer stem cell-like cells viability, luminescence; inhibition, % at 7.5 µM; 300,000 tested, 1.1% active; in the data active = inhibition above about 75%; tested in HMLE shEcad cells
Beta cell apopt – blocks beta cell apoptosis; INS-1E cytokine-induced death, ATP luminescence, 48 h; percent of positive-control rescue, neutral wells zero; protection from apoptosis, % (no concentration beside the values); 300,000 tested, 0.8% active; AID 435005;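 active = Every replicate reaches about 75%, or at least half do and their mean reaches it too, limit read from the data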;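 also: 0% = cytokine-treated negative control wells and 100% = positive control rescue; higher means more ATP so stronger rescue from cytokine killing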
SKKanGAS inh – blocks kanamycin growth of S. pyogenes SKKanGAS strain; BacTiter-Glo, 6 h; 300,000 tested, 1.3% active; inhibition, % at 7.5 µM;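 active = mean replicate score, as percent of positive control median, at least 50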;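 also: strain carries kanamycin resistance gene driven by streptokinase promoter and grows in 40 µg/ml kanamycin; loss of luminescence reflects streptokinase promoter inhibition or plain growth inhibition; 0% = median of DMSO wells and 100% = positive control at its reference dose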
NR3A LBD binder – NR3A (human) ligand-binding domain modulation; NR3A LBD differential scanning fluorimetry, Tm shift; 0% = protein alone, 100% = glycine-bound protein; 340,000 tested, 2.5% active; AID 1259313; Tm shift relative to glycine control, % at 25 µM;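 active = melting temperature shift of at least 10% of the positive control shift, at one fixed dose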
* hit, by the source's call. Shown are actives, neighbours in structure and some others; about 6.9% of the full set was active somewhere.

CNc1nc(-c2ccccn2)nnc1-c1ccccc1 was read as Mdm2-MdmX inh 26, MPTP inh -3, CSC inhib 23, Beta cell apopt -4, SKKanGAS inh 2 and NR3A LBD binder 0.
Screening COc1ccccc1CN1CC(C(=O)N(C)CCc2ccccn2)CCC1=O (stereo not drawn) returned MPTP inh 0.
CCCCNC(=O)c1ccc(NC(=O)CC2SC(N3CCCC3)=NC2=O)cc1 (stereo not drawn) was read as Mdm2-MdmX inh 11, MPTP inh 0, Beta cell apopt 4 and NR3A LBD binder 2.
COc1ccc(OC)c(S(=O)(=O)N2CCC(C(=O)NCCc3ccc(OC)c(OC)c3)CC2)c1 was read as Mdm2-MdmX inh 3, MPTP inh 0, CSC inhib 9, Beta cell apopt -4, SKKanGAS inh -19 and NR3A LBD binder 11*.
Brc1cccc(Nc2nc(-c3cccnc3)cs2)c1 was read as Mdm2-MdmX inh 1, MPTP inh 1, SKKanGAS inh 3 and NR3A LBD binder 43*.
COc1cc(/C=N/NC(N)=S)ccc1OCc1ccc(C)cc1 was read as Mdm2-MdmX inh 6, MPTP inh 2, CSC inhib 76*, Beta cell apopt 35, SKKanGAS inh -1 and NR3A LBD binder 25*.
Screening CC1CCN(c2ccc(NC(=O)c3ccc(Br)o3)cc2)CC1 returned Mdm2-MdmX inh -219, MPTP inh -2, CSC inhib 2, Beta cell apopt 9, SKKanGAS inh 19 and NR3A LBD binder 30*.
For NC(=O)COC(=O)c1cc(=O)[nH]c2ccc(S(=O)(=O)Nc3ccc(F)cc3)cc12 the results were Mdm2-MdmX inh 9, MPTP inh -2, CSC inhib 4, Beta cell apopt -3, SKKanGAS inh 2 and NR3A LBD binder -3.
CCn1c(=O)cc(OCC(=O)NCCc2ccc(OC)c(OC)c2)c2ccccc21 was read as Mdm2-MdmX inh 27, MPTP inh 3, CSC inhib -10, Beta cell apopt 5, SKKanGAS inh -7 and NR3A LBD binder -3.
Cc1ccc(S(=O)(=O)N2[C@@H](c3cccc(Cl)c3)C(C(=O)O)=CC[C@H]2c2cccs2)cc1 was read as Mdm2-MdmX inh 15, MPTP inh 4, CSC inhib -10, Beta cell apopt 0 and NR3A LBD binder 2.
`O=C(CN(C(=O)CCC(=O)Nc1nccs1)c1ccccc1F)NCc1ccc(F)cc1` gave Mdm2-MdmX inh -1, MPTP inh -2, CSC inhib 5, Beta cell apopt 1, SKKanGAS inh -3 and NR3A LBD binder 0.
Cc1ccc(NC(=O)C2C3C=CC4(O3)C2C(=O)N(CCCN2CCCC(C)C2)C4C(=O)NC2CCCCC2)cc1 (stereo not drawn) was read as Mdm2-MdmX inh 7, MPTP inh 1, CSC inhib -7, Beta cell apopt -2, SKKanGAS inh 9 and NR3A LBD binder -1.
Screening COC(=O)c1cc2ccccc2c([N+](=O)[O-])c1O returned MPTP inh 0 and NR3A LBD binder -12.
`COc1ccc(/C=N/N(c2ccccc2)c2ccccc2)cc1O` gave Mdm2-MdmX inh 1, MPTP inh 3, CSC inhib 81*, Beta cell apopt 7, SKKanGAS inh 4 and NR3A LBD binder -1.
c1ccc(COc2ccc(Nc3ncnc4nc[nH]c34)cc2)cc1 was read as Mdm2-MdmX inh -15, MPTP inh 1, CSC inhib 0, Beta cell apopt 7, SKKanGAS inh 3 and NR3A LBD binder 26*.
Cc1cccc(NC(=O)CCN2CCC(C)CC2)c1 was read as Mdm2-MdmX inh 12, MPTP inh 0, CSC inhib -10, Beta cell apopt -2, SKKanGAS inh 4 and NR3A LBD binder 0.
`CN1CCN(c2ccccc2NC(=O)c2cccc(OCc3ccccc3)c2)CC1` gave Mdm2-MdmX inh 8, MPTP inh 1, CSC inhib -8, SKKanGAS inh 5 and NR3A LBD binder 1.
CCOC(=O)[C@]12CCCC=C1N(Cc1ccco1)C(=O)[C@H](CC(=O)NCCCN1CCCC1=O)C2 was read as MPTP inh 0.
For O=C(Oc1ccc(C(=S)N2CCCCC2)cc1)c1ccccc1F the results were Mdm2-MdmX inh 19, MPTP inh -1, CSC inhib -10, Beta cell apopt -6, SKKanGAS inh -2 and NR3A LBD binder 39*.
Screening O=C(CSc1nnc(-c2ccc3c(c2)OCO3)o1)Nc1ncc(C(F)(F)F)cc1Cl returned Mdm2-MdmX inh 13, MPTP inh -11, CSC inhib inconclusive, Beta cell apopt -5, SKKanGAS inh 98* and NR3A LBD binder -5.
For Cc1cc(C)c2nc(-c3ccccn3)cc(C(=O)Nc3ccc(S(=O)(=O)Nc4onc(C)c4C)cc3)c2c1 the results were Mdm2-MdmX inh -6, MPTP inh 0, CSC inhib -10, Beta cell apopt -2, SKKanGAS inh 64* and NR3A LBD binder 1.
COc1ccc(/C=N/NC(=O)c2ccc(NC(=O)c3ccccc3Br)cc2)cc1 was read as Mdm2-MdmX inh 4, MPTP inh -1, CSC inhib -7, Beta cell apopt 8, SKKanGAS inh 10 and NR3A LBD binder 27*.
CC(C)c1nc2sc3c(NCc4ccccc4)ncnc3c2c2c1COC(C)(C)C2 was read as Mdm2-MdmX inh 18, MPTP inh -5, CSC inhib 29, Beta cell apopt -5, SKKanGAS inh 10 and NR3A LBD binder 2.
Screening CCOC(=O)C1=C(COC(=O)CNC(=O)c2ccc(Cl)cc2Cl)NC(=O)NC1C (stereo not drawn) returned Mdm2-MdmX inh 6, MPTP inh -3, CSC inhib 4, Beta cell apopt -5, SKKanGAS inh -5 and NR3A LBD binder -1.
CCO[C@H]1OC(C(=O)N2CCN(C)CC2)=C[C@@H](C)[C@@H]1CCCO was read as Mdm2-MdmX inh -1, MPTP inh 0, CSC inhib 1, Beta cell apopt -3, SKKanGAS inh 2 and NR3A LBD binder 0.
For COc1ccc2[nH]c3c(c2c1)CCN1C(=O)C(CC(=O)NCCCN(C)C)C[C@H](C(=O)N2CCCCC2)[C@@]31CCc1ccccc1 (stereo partly drawn) the results were Mdm2-MdmX inh 33, MPTP inh -2 and NR3A LBD binder -1.
`C/C(=N\NC(=O)CSCc1ccccc1Br)c1cccc([N+](=O)[O-])c1` gave Mdm2-MdmX inh 8, MPTP inh 6, CSC inhib 6, Beta cell apopt 2, SKKanGAS inh 0 and NR3A LBD binder 22*.
Cn1nnnc1SC(C(=O)Nc1cccc(C(F)(F)F)c1)c1ccccc1 (stereo not drawn) was read as Mdm2-MdmX inh 9, MPTP inh -17, CSC inhib 4, Beta cell apopt -2, SKKanGAS inh 3 and NR3A LBD binder 13*.
Cc1c(CCC(=O)O)c(=O)oc2c(C)c(OCc3cc4c(cc3Cl)OCO4)ccc12 was read as Mdm2-MdmX inh -19, MPTP inh 18, CSC inhib 3, Beta cell apopt -5, SKKanGAS inh 67* and NR3A LBD binder -1.
Screening O=C(N/N=C/c1cc(Br)cs1)c1ccccc1[N+](=O)[O-] returned Mdm2-MdmX inh -20, MPTP inh 4, CSC inhib 10, Beta cell apopt -4, SKKanGAS inh -5 and NR3A LBD binder 2.
Screening COc1cnc(-c2ccccn2)nc1Sc1ccc(C)cc1 returned Mdm2-MdmX inh 43, MPTP inh -1, CSC inhib -6, Beta cell apopt 92*, SKKanGAS inh 67* and NR3A LBD binder -1.

Assay outcomes as filed in PubChem BioAssay.
